# Most compounds without a hit are left out; they make up all but 28% or so of the library.
# DAT uptake mod: modulates human dopamine transporter uptake under cocaine. LLC-PK1 hDAT cells, [14C]-dopamine uptake with cocaine IC80; actives deviate in either direction. AID 449768. 110,000 tested, 1.3% active. Q01959. B-score at 10 µM;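 active means Z score or B-score, a plate-position-corrected score, falls beyond the plate's 99.7% confidence bounds, in either direction; inactive means both scores lie inside the 99.7% bounds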;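 further: scored against the spread of the other compound wells on the same plate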
# CYP2C19 inhib: human CYP2C19 inhibition. inhibition, % at 5 µM. AID 778. 96,000 tested, 21% active. P33261. CYP2C19 Supersomes, luciferin-H EGE luminescence, 30 min;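 active means CYP2C19 inhibition above a set limit at 5 µM in the primary screen, cut at about 50% in these data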;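 further: plate controls were negative control wells for no effect and 2.5 mM tranylcypromine positive control for full effect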
# CYP2C9 inhib: blocks human cytochrome P450 2C9. P11712. 96,000 tested, 20% active. CYP2C9 Supersomes, luciferin-H conversion, luminescence. inhibition, % at 5 µM;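 active means blocking of liver enzyme CYP2C9 beyond about 50% at 5 µM, limit read from the data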
# Target sequence (P11712 whole entry, looked up): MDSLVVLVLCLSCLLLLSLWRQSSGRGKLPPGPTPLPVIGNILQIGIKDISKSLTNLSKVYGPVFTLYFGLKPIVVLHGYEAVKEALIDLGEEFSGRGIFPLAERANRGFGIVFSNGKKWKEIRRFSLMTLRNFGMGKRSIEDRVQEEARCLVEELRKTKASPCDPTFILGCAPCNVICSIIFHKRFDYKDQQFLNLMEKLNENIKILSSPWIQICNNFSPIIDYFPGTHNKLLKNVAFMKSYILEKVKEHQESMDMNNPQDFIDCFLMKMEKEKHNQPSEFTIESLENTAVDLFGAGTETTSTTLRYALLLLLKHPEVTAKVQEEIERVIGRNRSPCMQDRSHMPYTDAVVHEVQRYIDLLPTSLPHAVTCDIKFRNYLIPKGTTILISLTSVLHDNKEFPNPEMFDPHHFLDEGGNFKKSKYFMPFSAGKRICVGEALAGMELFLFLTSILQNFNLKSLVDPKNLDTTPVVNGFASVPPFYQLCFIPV
# D1 allo mod: allosteric modulators of human D1 dopamine receptor | P21728 | HEK293 D1, CRE-luciferase, dopamine EC30 potentiation; actives deviate in either direction | B-score at 10 µM | 58,000 tested, 5.9% active | AID 641;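 active means luminescence count or its row- and column-corrected plate score outside the 99.7% band of the plate's sample wells, on either side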
# CYP2C9 act: activators of human CYP2C9. AID 1024. recombinant CYP2C9, luciferin-H conversion, luminescence; hits give high values; factor 1 = untreated enzyme, 0 = blocked. 96,000 tested, 1.4% active. P11712. activation factor at 5 µM;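 active means activation factor of 2 or more for CYP2C9 at a 5 µM dose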;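 further: 0 = sulfaphenazole-blocked wells and 1 = vehicle-only wells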
# CYP2C19 act: activators of human cytochrome P450 2C19; P33261; recombinant CYP2C19, luciferin-H EGE luminescence; hits give high values; 0 = fully inhibited enzyme, 1 = untreated enzyme; activation factor at 5 µM; 96,000 tested, under 10 active; AID 1025;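 active means activation factor of at least 2 at 5 µM in the primary screen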;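 further: 0 = wells with 2.5 mM tranylcypromine and 1 = vehicle-only wells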
# Starred values were filed as active, the others as inactive; x = no result given; ! = not confirmed by another sample.
SMILES,DAT uptake mod,CYP2C19 inhib,CYP2C9 inhib,D1 allo mod,CYP2C9 act,CYP2C19 act
CCOCCCNS(=O)(=O)c1cc(Br)cc2c1N(C(=O)C1CC1)CC2,-1.39,18.2,-131.4,-0.0427,2.3*,0.8
COc1ccc(Cn2nnnc2CN2CCc3ccccc3C2)cc1,-0.204,87.9*,64.4*,x,0.4,0.1
Cc1ccccc1S(=O)(=O)Cc1ccc(C(=O)NCc2cccs2)o1,-8.35*,40.3,44.2,x,0.6,0.6
CC12C(=O)N(c3cccc4cccnc34)C(=O)C1C1C=CC2C1 (stereo not given),-0.512,-1.8,-5.6,-0.284,1.1,1
O=S(=O)(NCCSc1ccccc1)c1cccs1,-0.0759,80.1*,46.1,0.154,0.5,0.2
COc1cccc(C(=O)N2CCN(c3ncccn3)CC2)c1,0.00343,70.3*,32.3,0.178,0.7,0.3
COC(=O)c1ccc(NC(=O)CSc2nccn2CCc2ccccc2)cc1,-0.016,75.8*,50.1*,x,0.5,0.2
Cc1ccc(-c2nn(-c3ccccc3)cc2/C=N/NC(=O)c2ccc(Br)o2)cc1,0.0494,29.3,52.3*,x,0.5,0.7
Cc1cc(=O)oc2cc(OCC(=O)N3CCCc4ccccc43)ccc12,0.04,44.0,75.4*,0.851,0.2,0.6
Cc1cc2cc3c(cc2nc1SCC(=O)N1c2ccccc2CC1C)OCO3 (stereo not given),-0.214,x,x,x,x,x
O=Cc1cn(CC(=O)N2CCOCC2)c2ccccc12,0.375,x,x,x,x,x
O=C1c2ccccc2C(O)(Cc2ccccc2)N1C1CCCCC1 (stereo not given),0.327,36.2,38.2,0.713,0.6,0.6
Cc1cc(C)n(-c2nc3nonc3nc2Nc2cccc(C)c2C)n1,-0.536,7.2,4.0,x,1,0.9
CCOC(=O)c1c(C)nc2sc(C(=O)Nc3ccc(OC)cc3)c(N)c2c1-c1ccc(OC)cc1,-0.67,81.3*,85.1*,x,0.1,0.2
O=C(CN1C(=O)C2CCCN2c2ncc(Cl)cc21)NCc1ccc2c(c1)OCO2 (stereo not given),x,40.3,15.9,0.0599,0.8,0.6
CC1CCCCN1CCNC(=O)c1cnn2ccccc12 (stereo not given),-0.914,-8.6,28.1,-0.876,0.7,1.1
O=C(Nc1ccccc1Cl)NC1(C(=O)N2CCCC2)CCCCC1,-8.93*,x,x,x,x,x
CCCS(=O)(=O)N1CCc2cc(OC)c(OC)cc2C1,-8.24*,55.2*,3.2,0.145,1,0.4
CCOc1ccc(-c2nc(C#N)c(N3CCCCCC3)o2)cc1,-1.4,-5.8,76.1*,0.327,0.2,1.1
Cc1c(NC(=O)COC(=O)Cc2ccc(Cl)cc2)c(=O)n(-c2ccccc2)n1C,-0.311,4.8,9.2,-0.514,0.9,1
COc1cccc(C(=O)CN2C3=NCCCN3c3ccccc32)c1,-0.0363,10.4,0.8,-1.03,1,0.9
O=C(COc1cccc2cccnc12)N/N=C1\SCC(=O)N1Cc1ccccc1,0.123,14.0,6.7,x,0.9,0.9
O=C1C(Cl)=C(N2CCOCC2)C(=O)N1c1cccc(Cl)c1,0.238,85.2*,43.8,3.14,0.6,0.1
N#CC1=C(c2ccccc2)N=P(N2CCOCC2)(N2CCOCC2)N=C1N1CCOCC1,x,x,x,-0.00857,x,x
O=C(NCCOc1ccccc1)c1cncc(Br)c1,-0.406,84.0*,32.3,x,0.7,0.2
SMILES,DAT uptake mod,CYP2C19 inhib,CYP2C9 inhib,D1 allo mod,CYP2C9 act,CYP2C19 act
O=C1C=C(NCc2ccccc2)C2(CCCCC2)O1,-0.428,70.4*,12.4,-0.771,0.9,0.3
Cc1nc2scc(-c3ccc(Cl)cc3)c2c(=O)o1,-0.328,5.0,21.7,x,0.8,0.9
COc1ccc(OC)c(N(CC(=O)O)S(=O)(=O)c2ccc(OC)c(OC)c2)c1,0.253,3.2,10.2,-0.443,0.9,1
CCC(C)(C)n1nnnc1C(c1cc2cc(C)cc(C)c2[nH]c1=O)N1CCN(Cc2ccc3c(c2)OCO3)CC1 (stereo not given),x,25.9,79.7*,x,0.2,0.7
CSc1nc(N)nc(SCCS(=O)(=O)c2ccc(Cl)cc2)c1C#N,6.07*,x,x,-0.491,x,x
O=C(Nc1nc2ccccc2[nH]1)C1CCN(S(=O)(=O)c2cccs2)CC1,0.609,-2.5,1.0,x,1,1
CC(C)(C)OC(=O)Cn1c(=O)cnc2ccccc21,-0.724,34.3,-9.7,x,1.1,0.7
COc1ccc(OC)c(S(=O)(=O)N2CCN(c3c(C)cccc3C)CC2)c1,0.456,50.5*,97.7*,0.365,0,0.5
Cc1ccnc2nc(C(=O)N3CCN(S(=O)(=O)c4ccccc4)CC3)nn12,-0.338,-5.6,-19.1,1.5,1.2,1.1
CC(C)(Oc1ccc(Cl)cc1)C(=O)NC1CCSC1=O (stereo not given),-0.44,x,x,0.278,x,x
COc1ccc(S(=O)NC2CCCCC2)c(OC)c1C (stereo not given),0.431,26.3,2.1,x,1,0.7
N#C/C(Cn1c[n+](NC(=O)Nc2ccccc2)cn1)=N/O,0.076,17.9,19.1,0.283,0.8,0.8
Cc1noc(C)c1C(=O)N1CCc2ccccc2C1,0.0681,49.5,3.3,x,1,0.5
Fc1ccc(CSc2nc3ncccc3[nH]2)cc1,0.0427,81.9*,51.1*,0.132,0.5,0.2
COc1ccc(N2CCN(S(=O)(=O)c3ccc(OC)cc3)CC2)cc1,0.939,x,x,x,x,x
O=C(COC(=O)CCC1CCCCC1)Nc1ccc(OC(F)F)cc1,0.717,17.9,-10.7,x,1.1,0.8
COc1ccc(NC(=O)CN2CCN(S(=O)(=O)c3ccc(Cl)cc3)CC2)cc1Cl,0.11,-19.5,-6.7,x,1.1,1.2
Cc1ccc(NS(=O)(=O)c2ccc(CCC(=O)NCCO)cc2)cc1,-0.153,58.0*,85.4*,x,0.1,0.4
CCOC(=O)c1ccc(NC(=S)NCCCN2CCCCC2)cc1,2.05,2.3,14.7,x,0.9,1
CCOC(=O)N1CCN(C(=O)c2ccc(Cl)c(S(=O)(=O)N3CCOCC3)c2)CC1,-0.0729,0.7,8.8,-0.97,0.9,1
Cc1ccc(-c2nsc3c(N4CCC(C(N)=O)CC4)ncnc23)cc1,x,3.9,15.6,x,0.8,1
O=C(Cc1ccccc1)NCC1CCCO1 (stereo not given),-0.00192,11.0,6.3,x,0.9,0.9
Cn1cccc1P(=O)(c1cccn1C)c1cccn1C,0.0942,-7.8,-14.8,-0.211,1.1,1.1
CN1CCN(C2=C(Cl)C(=O)N(c3ccc(Cl)cc3)C2=O)CC1,-0.0386,87.7*,56.2*,-0.103,0.4,0.1

# Compound activity deposited in PubChem BioAssay by several laboratories.
